Laboratory results: PubChem BioAssay (NCI)
This is part of a sample that, as a whole, favours compounds with a hit. Of some 83,000 tested, about 20% had one in any assay.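 Step 1: grow cells in 96-well plates. Step 2: add test compound at a single concentration. Step 3: incubate 48 h. Step 4: record percent growth.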 Activity calls are given as the source filed them. Rule for the calls: active = growth percent below 10; inactive = the rest.

test system: SR leukemia; assay: NCI-60 one-dose screen, 48 h (100 = growth as untreated, 0 = no growth, -100 = all killed); conditions: 10 µM unless noted

| SMILES | growth |
| --- | --- |
| O=S(=O)(Nc1ccc2c(c1)OCO2)c1ccc(-c2cnc(C3CC3)o2)cc1 | 26.6% (inactive) |
| COc1cccc2c1CN(C(=O)c1ccc(O)c(C(=O)N3Cc4ccc(OCCC[P+](c5ccccc5)(c5ccccc5)c5ccccc5)cc4C3)c1)C2 | 35.3% (inactive) |
| O=S(=O)(Nc1ccc(I)cc1Cl)c1ccc(-c2cnc(C3CC3)o2)cc1 | 34.5% (inactive) |
| C=C(C=O)[C@@H]1CC[C@]2(CO)CC[C@]3(C)[C@H](CC[C@@H]4[C@@]5(C)CCCNC(C)(C)[C@@H]5CC[C@]43C)[C@@H]12 | 3.73% (active) |
| CNC(=O)c1c(NC(=O)c2cccc(C(F)(F)F)c2F)sc2c1CCC(=O)C2 | 20% (inactive) |
| COc1ccc(C2c3sc4c(C)cccc4c3Oc3nc(CC(=O)Nc4ccccc4)[nH]c(=O)c32)cc1 (stereo unspecified) | 62.7% (inactive) |
| COCCNc1ccc2ncc(C#Cc3cncc(C(=O)Nc4ccc(CN5CCN(C)CC5)c(C(F)(F)F)c4)c3)n2n1 | -6.69% (active) |
| CCn1c(SCC(=O)Nc2cccc(C(=O)/C=C/c3ccc(C)cc3)c2)nc2ccccc2c1=O | 56.4% (inactive) |
| CN1c2ccccc2Sc2cc(C=C(C#N)C#N)ccc21 | 105% (inactive) |
| CN1CCN(Cc2ccc(NC(=O)c3cncc(C#Cc4cnn5cccnc45)c3)cc2C(F)(F)F)CC1 | -16.3% (active) |
| N#Cc1cccc(/C(N)=N/C(N)=N/c2nc3ccccc3s2)c1 | 26.2% (inactive) |
| NS(=O)(=O)c1ccc(Nc2nc(N/N=C/c3c[nH]c4ccccc34)nc(Nc3ccccc3)n2)cc1 | 12.1% (inactive) |
| N#C/C(=C\c1ccc(-c2ccc(Cl)cc2Cl)o1)c1ccc(F)cc1 | 90.5% (inactive) |
| O=C1/C(=C/C=C/c2ccco2)SC(=S)N1C1CCCCC1 | 82.2% (inactive) |
| O=C(Nc1cccc(Cl)c1)Nc1nc2ccc([N+](=O)[O-])cc2o1 | 50.8% (inactive) |
| COc1cc(OC)c(S(N)(=O)=O)cc1C(=O)/C=C/c1ccc(Cl)cc1 | -19.5% (active) |
| CC1=N[C@@H]2CN(C(=O)OC(C)(C)C)C[C@@H]2n2c1cc1ccccc1c2=O | 99.9% (inactive) |
| O=S(=O)(NCCNc1nccc(-n2cnc3ccccc32)n1)c1ccc(Br)cc1 | 75.1% (inactive) |
| COc1cccc2cc(-c3cc4ccccc4[nH]3)/c(=N\NC(=O)c3ccc(Cl)cc3)oc12 | 25.7% (inactive) |
| COc1cc(-c2nn(C(C)(C)C)cc2-c2ccnc(NCCCNS(=O)(=O)c3ccc(F)cc3)n2)ccc1Cl | 48.8% (inactive) |
| CCCn1cnc2c(c1=N)C(c1ccc(F)cc1)c1sc3c(CC)cccc3c1O2 (stereo unspecified) | 1.23% (active) |
| COc1ccc(-n2c(/C=C3\C(=O)Nc4ccccc43)ccc2CO)cc1 | 105% (inactive) |
| CCn1c2ccccc2c2cc(-n3nncc3-c3ccccc3)ccc21 | 10.4% (inactive) |
| CCCn1cnc2c(c1=N)C(c1ccc(Cl)cc1)c1sc3c(CC)cccc3c1O2 (stereo unspecified) | 24.2% (inactive) |
| Cc1ccc(C2=Nn3c(nnc3-c3ccccc3)SC2)cc1 | 14% (inactive) |
| Cc1ccc(NC(=O)N[C@@H](Cc2cc(F)cc(F)c2)C(=O)NC2C(=O)N3C[C@H](O)C[C@H]3C(=O)N3CCCC[C@H]3C(=O)N[C@@H](CO)C(=O)N3C[C@H](C)C[C@H]3C(=O)O[C@H]2C)c(F)c1 (stereo partly specified) | 40.6% (inactive) |
